The text below walks through data of PubChem BioAssay (Tox21).

The nature of experiment [1]: qHTS assay to identify small molecule agonists of the androgen receptor (AR) signaling pathway in the presence of an antagonist - cell viability counter screen (AID 1259379). Further: nearly all actives have a fitted effect of over 25% in size. Further: potency means the concentration at half of the fitted maximal effect.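 On activity change, negative = cytotoxicity: MDA-kb2 human breast cancer cells carrying an MMTV luciferase reporter; series mostly up to about 92 µM.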 Put shortly:
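Nilutamide-containing (3.0uM final) MDA-kb2 cultures, 3,000 cells/well, were treated with compounds across 15 concentrations. After 16 hr at 37C with no CO2, cell viability was determined by CellTiter-Fluor fluorescence in the luciferase assay wells.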

Experiment [2] deals with Estrogen receptor (Homo sapiens) (UniProt P03372). Nature of the experiment: qHTS assay to identify small molecule agonists of the estrogen receptor alpha (ER-alpha) signaling pathway in the presence of an antagonist (AID 1259383; calls by dose curve; further: nearly all actives have a fitted effect of over 15% in size; further: potency means the concentration at half of the fitted maximal effect; on activation: top concentration of the series differs between compounds). A digest of the protocol:
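Readout was ERE-driven luciferase luminescence in VM7Luc4E2 cells, which express full-length ER-alpha endogenously. Compounds were tested at 15 concentrations for 22hr alongside 10.0nM ICI-182,780 (final concentration).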
A general note: qHTS replaces the single test concentration by a dilution series.

Experiment [3] can be described thus: qHTS assay to identify small molecule agonists or antagonists of the thyroid stimulating hormone receptor (TSHR) signaling pathway - wild type cell line counter screen (AID 1259384; calls by dose curve). Put shortly: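 Wild-type HEK293 cells were plated 18 h at 37 C/5% CO2, pin-dosed with compound plus Ro20-1724 medium, held 30 min at room temperature, then given cAMP-d2 and anti-cAMP-cryptate; fluorescence was read after 1 h. Fifteen concentrations, triplicate.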

Experiment [4] has as its target Thyrotropin receptor (Homo sapiens) (UniProt P16473). Nature of the experiment: qHTS assay to identify small molecule antagonists of the thyroid stimulating hormone receptor (TSHR) signaling pathway (AID 1259385; calls by dose curve; further: nearly all actives have a fitted effect of over 20% in size). Put shortly:
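TSHR-HEK293 cells were plated and held 18 h at 37C/5% CO2, then given compound plus Ro20-1724 and stimulated with TSH at 1.5 ng/mL final. After 30 min at room temperature, cAMP was detected with cAMP-d2/anti-cAMP-cryptate (1 h) by fluorescence.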

In experiment [5] the target is Progesterone receptor (Homo sapiens) (UniProt P06401). Nature of the experiment: qHTS assay to identify small molecule agonists of the progesterone receptor (PR) signaling pathway (AID 1346784; calls by dose curve; further: nearly all actives have a fitted effect of over 30% in size). A digest of the protocol: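 PR-UAS-bla HEK 293T cells (beta-lactamase reporter under UAS) in 2% charcoal-stripped FBS, dosed with 23 nL compound after 6 hr, incubated 16hr at 37C. LiveBLAzer B/G FRET substrate added, fluorescence read after 2 hours.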

Experiment [6] can be described thus: qHTS assay to identify small molecule antagonists of the TGF-beta/Smad signaling pathway - cell viability counter screen (AID 1346824). Further: nearly all actives have a fitted effect of over 50% in size. Put shortly:
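SBE-bla HEK 293T cells were plated overnight at 37 C, then given compounds in DMSO plus TGF-beta1 (added as 0.25 ng/mL solution) for 5 hr. After the bla read, CellTiter-Glo was added to the same wells and luminescence read after 30 min at room temperature.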

Experiment [7] can be described thus: qHTS assay to identify small molecule agonists of the TGF-beta/Smad signaling pathway - cell viability counter screen (AID 1346829). Further: top concentration of the series differs between compounds; nearly all actives have a fitted effect of over 45% in size. A digest of the protocol:
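SBE-bla HEK 293T cells plated overnight, compound exposure 5 hr at 37 C. Viability read in the same wells by CellTiter-Glo luminescence after 30 min at room temperature, following the beta-lactamase read.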

Experiment [8] deals with Thyrotropin-releasing hormone receptor (Homo sapiens) (UniProt P34981). Description: qHTS assay to identify small molecule antagonists of the thyrotropin-releasing hormone receptor (TRHR) signaling pathway (AID 1346877; active means well fitted inhibition curve with a large enough effect in the repeat runs, not every such curve was filed as active; further: series mostly up to about 51 µM). Put shortly: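 Kinetic fluorescence (3 min, 1 s resolution) following stimulation with TRH at 1 nM final; HEK293 cells bearing human TRHR; 5 min compound preincubation at RT; concentration-response over 15 points, triplicates.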

Experiment [9] has the same target. Nature of the experiment: qHTS assay to identify small molecule agonists of the thyrotropin-releasing hormone receptor (TRHR) signaling pathway (AID 1346891; calls by dose curve; further: series mostly up to about 58 µM). A digest of the protocol: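 HEK293 cells expressing TRHR plated 18 h at 37 C/5% CO2, calcium dye-loaded 2 h at 37 C, then compound added (agonist mode); kinetic calcium fluorescence read 3 min at 1 s intervals; 15 concentrations in triplicate.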

The nature of experiment [10]: qHTS assay to identify small molecule agonists of the estrogen receptor beta (ER-beta) signaling pathway - cell viability counter screen (AID 1259380). Further: nearly all actives have a fitted effect of over 30% in size. Further: potency means the concentration at half of the fitted maximal effect. A digest of the protocol:
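Steps: plate ER-beta-UAS-bla HEK293T cells, rest 6 hr; add compounds in DMSO; incubate 16 hr at 37C, 5% CO2; add FRET substrate 2 hr; add CellTiter-Glo, wait 30 min at room temperature; read luminescence.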

Experiment [11] can be described thus: qHTS assay to identify small molecule antagonists of the estrogen receptor beta (ER-beta) signaling pathway - cell viability counter screen (AID 1259382). Further: series mostly up to about 92 µM; nearly all actives have a fitted effect of over 55% in size. Put shortly: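 Viability is scored by CellTiter-Glo luminescence (30 min, room temperature) in ER-beta-UAS-bla HEK293T wells already read for reporter fluorescence. Compound exposure lasts 16 hr at 37C alongside 1nM 17-beta-estradiol in charcoal-stripped serum medium.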

Experiment [12] is described as follows: qHTS assay to identify small molecule agonists of the estrogen receptor alpha (ER-alpha) signaling pathway in the presence of an antagonist - cell viability counter screen (AID 1259386).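 Further: series mostly up to about 92 µM; cells exposed to compounds for 22 h at 37 °C before the viability read; nearly all actives have a fitted effect of over 30% in size.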 Put shortly:
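In this counter screen, compound effects on VM7Luc4E2 viability were tested in the presence of the antagonist ICI-182,780 at 10.0nM final. Compounds were dosed at 15 concentrations, exposure lasted 22hr, and the CellTiter-Fluor signal was read.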

The target of experiment [13] is Progesterone receptor (Homo sapiens) (UniProt P06401). Nature of the experiment: qHTS assay to identify small molecule antagonists of the progesterone receptor (PR) signaling pathway (AID 1346795; active means well fitted inhibition curve with a large enough effect in the signal ratio in the repeat runs, not every such curve was filed as active; the % refers to the signal ratio; further: potency means the concentration at half of the fitted maximal effect). Put shortly: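 PR-UAS-bla HEK293T cells with beta-lactamase reporter under UAS control, in 2% charcoal-stripped FBS, treated with compounds plus 1 nM promegestone (R5020, final) for 16 hr at 37C. Read-out: FRET beta-lactamase substrate fluorescence after 2 hr at room temperature.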

Experiment [14] in a line: qHTS assay to identify small molecule agonists of the TGF-beta/Smad signaling pathway (AID 1346859; active means well fitted activation curve with a large enough effect in the signal ratio in the repeat runs, not every such curve was filed as active; the % refers to the signal ratio; further: potency means the concentration at half of the fitted maximal effect; on activation: series mostly up to about 77 µM). A digest of the protocol:
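SBE-bla HEK293T cells plated overnight, then compound exposure for 5 h at 37 C. Beta-lactamase reporter read with LiveBLAzer B/G FRET substrate after 2 h at room temperature, fluorescence at 405 nm excitation, 460/530 nm emission.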

Experiment [15] in a line: Human pregnane X receptor (PXR) small molecule agonists, qHTS cell viability counter screen (AID 1346977). Further: nearly all actives have a fitted effect of over 50% in size. Further: potency means the concentration at half of the fitted maximal effect. A digest of the protocol: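 PXR-Luc HepG2 cells (2,000/well, 5% charcoal-stripped FBS) preincubated 5 hr, then exposed to compounds 24 hr at 37 C. Viability read in the same wells by CellTiter-Fluor fluorescence, reagent added at 23 hr, 1 hr incubation.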
The nature of experiment [16]: qHTS assay to identify small molecule antagonists of the progesterone receptor (PR) signaling pathway - cell viability counter screen (AID 1346798). Further: series mostly up to about 92 µM; nearly all actives have a fitted effect of over 50% in size. A digest of the protocol:
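PR-UAS-bla HEK293T cells, 3,000/well in 2% charcoal-stripped FBS medium, dosed with compounds plus R5020 agonist and incubated 16 h at 37C. Viability then measured in the same wells by CellTiter-Glo luminescence after 30 min at RT.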

Experiment [17] in a line: qHTS assay to identify small molecule agonists of the progesterone receptor (PR) signaling pathway - cell viability counter screen (AID 1346799; calls by dose curve; further: nearly all actives have a fitted effect of over 45% in size). A digest of the protocol: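 Counter screen in the PR-UAS-bla HEK293T wells (2% charcoal-stripped FBS, 16 h compound exposure at 37 C) after the bla read. CellTiter-Glo added, 30 min at room temperature, luminescence read as cell viability.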

Experiment [18] has as its target Androgen receptor (Homo sapiens) (UniProt P10275). Description: qHTS assay to identify small molecule agonists of the androgen receptor (AR) signaling pathway in the presence of an antagonist (AID 1259381; calls by dose curve; further: nearly all actives have a fitted effect of over 15% in size). A digest of the protocol: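 Reporter-gene luminescence from MDA-kb2 cells exposed 16hr at 37C (0% CO2) to 15-point compound titrations with 3.0uM final nilutamide as AR antagonist.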

Molecules are shown by their SMILES. Values without a mark were called inactive. Records with an inconclusive call do not appear. Activity calls are given as the source filed them. Unless noted, the call rests on the fitted dose curve; in most records, active means well fitted curve in the direction sought with a large enough effect in the repeat runs; inconclusive means weak or mixed curves; inactive means no such curve, though single readings can be large; an effect the other way counts as inactive or inconclusive.
On the % scale 0 is the no-effect control and ±100 the full control effect.

Progesterone receptor (Homo sapiens), sequence (P06401 whole entry, looked up): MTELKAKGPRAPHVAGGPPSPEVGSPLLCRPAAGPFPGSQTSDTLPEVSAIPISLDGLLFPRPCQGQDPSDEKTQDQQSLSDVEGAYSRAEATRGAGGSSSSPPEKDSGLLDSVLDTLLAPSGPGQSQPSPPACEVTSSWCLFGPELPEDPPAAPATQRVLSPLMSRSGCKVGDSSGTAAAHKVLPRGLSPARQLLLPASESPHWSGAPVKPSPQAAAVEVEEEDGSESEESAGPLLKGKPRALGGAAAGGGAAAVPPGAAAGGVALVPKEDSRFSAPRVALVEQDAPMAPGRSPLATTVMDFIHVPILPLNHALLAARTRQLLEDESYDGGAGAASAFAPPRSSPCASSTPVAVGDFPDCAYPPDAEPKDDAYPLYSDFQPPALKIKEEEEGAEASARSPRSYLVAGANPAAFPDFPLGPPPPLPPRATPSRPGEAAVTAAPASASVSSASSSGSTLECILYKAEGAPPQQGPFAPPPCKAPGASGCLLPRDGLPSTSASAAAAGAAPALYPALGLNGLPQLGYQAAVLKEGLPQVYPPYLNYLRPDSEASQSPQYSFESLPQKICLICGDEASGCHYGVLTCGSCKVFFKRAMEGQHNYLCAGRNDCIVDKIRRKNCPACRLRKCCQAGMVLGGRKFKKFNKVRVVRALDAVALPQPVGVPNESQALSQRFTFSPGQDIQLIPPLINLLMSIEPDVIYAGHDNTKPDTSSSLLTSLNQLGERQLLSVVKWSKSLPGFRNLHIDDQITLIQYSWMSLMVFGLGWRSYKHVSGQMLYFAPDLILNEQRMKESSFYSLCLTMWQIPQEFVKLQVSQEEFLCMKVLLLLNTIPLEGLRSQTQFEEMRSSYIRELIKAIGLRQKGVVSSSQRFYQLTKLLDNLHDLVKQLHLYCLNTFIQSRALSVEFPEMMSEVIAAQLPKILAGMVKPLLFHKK
Thyrotropin receptor (Homo sapiens), sequence (P16473 whole entry, looked up): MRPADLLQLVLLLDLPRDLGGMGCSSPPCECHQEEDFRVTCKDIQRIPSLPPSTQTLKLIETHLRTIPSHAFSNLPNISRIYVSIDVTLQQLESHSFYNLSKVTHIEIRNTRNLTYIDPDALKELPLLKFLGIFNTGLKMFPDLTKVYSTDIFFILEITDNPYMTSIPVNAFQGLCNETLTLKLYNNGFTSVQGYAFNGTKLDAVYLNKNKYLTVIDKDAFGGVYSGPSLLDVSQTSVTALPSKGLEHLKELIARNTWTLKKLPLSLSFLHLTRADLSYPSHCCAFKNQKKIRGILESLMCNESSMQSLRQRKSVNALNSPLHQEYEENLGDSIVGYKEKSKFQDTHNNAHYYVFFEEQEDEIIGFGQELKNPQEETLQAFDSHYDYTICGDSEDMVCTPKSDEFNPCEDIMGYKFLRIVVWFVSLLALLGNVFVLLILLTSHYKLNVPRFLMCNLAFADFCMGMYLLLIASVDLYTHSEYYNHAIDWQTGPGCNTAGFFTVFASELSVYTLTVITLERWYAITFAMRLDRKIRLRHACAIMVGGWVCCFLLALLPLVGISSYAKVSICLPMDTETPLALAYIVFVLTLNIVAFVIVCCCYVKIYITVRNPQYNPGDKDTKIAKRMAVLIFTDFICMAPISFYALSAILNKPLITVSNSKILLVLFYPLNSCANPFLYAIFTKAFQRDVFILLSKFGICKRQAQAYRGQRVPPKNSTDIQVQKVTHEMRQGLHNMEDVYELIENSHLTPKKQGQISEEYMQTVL
Estrogen receptor (Homo sapiens), sequence (P03372 whole entry, looked up): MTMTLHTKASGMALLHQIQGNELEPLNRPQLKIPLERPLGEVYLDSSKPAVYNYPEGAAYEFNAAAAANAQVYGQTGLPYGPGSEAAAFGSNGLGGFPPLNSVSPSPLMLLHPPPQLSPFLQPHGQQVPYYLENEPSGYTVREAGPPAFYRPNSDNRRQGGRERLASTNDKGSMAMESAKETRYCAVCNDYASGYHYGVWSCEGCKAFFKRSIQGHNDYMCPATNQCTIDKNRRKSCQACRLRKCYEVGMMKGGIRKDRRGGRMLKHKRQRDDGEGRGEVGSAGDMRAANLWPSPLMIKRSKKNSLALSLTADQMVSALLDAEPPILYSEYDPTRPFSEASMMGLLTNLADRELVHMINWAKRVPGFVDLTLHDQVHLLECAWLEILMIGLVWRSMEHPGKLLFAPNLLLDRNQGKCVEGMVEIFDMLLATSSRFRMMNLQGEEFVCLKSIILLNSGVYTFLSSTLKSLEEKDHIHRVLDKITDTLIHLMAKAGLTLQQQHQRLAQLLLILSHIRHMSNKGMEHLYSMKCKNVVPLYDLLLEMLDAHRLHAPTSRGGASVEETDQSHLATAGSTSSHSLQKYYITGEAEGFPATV
Thyrotropin-releasing hormone receptor (Homo sapiens), sequence (P34981 whole entry, looked up): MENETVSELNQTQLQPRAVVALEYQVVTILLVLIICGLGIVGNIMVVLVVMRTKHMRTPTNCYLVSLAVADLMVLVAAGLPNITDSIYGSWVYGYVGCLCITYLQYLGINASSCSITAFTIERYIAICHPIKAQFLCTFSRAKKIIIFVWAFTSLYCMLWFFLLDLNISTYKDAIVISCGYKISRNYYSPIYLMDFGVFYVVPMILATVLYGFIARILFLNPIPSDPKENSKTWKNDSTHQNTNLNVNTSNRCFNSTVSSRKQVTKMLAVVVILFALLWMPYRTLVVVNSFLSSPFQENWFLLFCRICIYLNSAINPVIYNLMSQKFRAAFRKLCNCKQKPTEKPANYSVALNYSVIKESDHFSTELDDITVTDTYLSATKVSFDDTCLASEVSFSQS
Androgen receptor (Homo sapiens), sequence (P10275 whole entry, looked up): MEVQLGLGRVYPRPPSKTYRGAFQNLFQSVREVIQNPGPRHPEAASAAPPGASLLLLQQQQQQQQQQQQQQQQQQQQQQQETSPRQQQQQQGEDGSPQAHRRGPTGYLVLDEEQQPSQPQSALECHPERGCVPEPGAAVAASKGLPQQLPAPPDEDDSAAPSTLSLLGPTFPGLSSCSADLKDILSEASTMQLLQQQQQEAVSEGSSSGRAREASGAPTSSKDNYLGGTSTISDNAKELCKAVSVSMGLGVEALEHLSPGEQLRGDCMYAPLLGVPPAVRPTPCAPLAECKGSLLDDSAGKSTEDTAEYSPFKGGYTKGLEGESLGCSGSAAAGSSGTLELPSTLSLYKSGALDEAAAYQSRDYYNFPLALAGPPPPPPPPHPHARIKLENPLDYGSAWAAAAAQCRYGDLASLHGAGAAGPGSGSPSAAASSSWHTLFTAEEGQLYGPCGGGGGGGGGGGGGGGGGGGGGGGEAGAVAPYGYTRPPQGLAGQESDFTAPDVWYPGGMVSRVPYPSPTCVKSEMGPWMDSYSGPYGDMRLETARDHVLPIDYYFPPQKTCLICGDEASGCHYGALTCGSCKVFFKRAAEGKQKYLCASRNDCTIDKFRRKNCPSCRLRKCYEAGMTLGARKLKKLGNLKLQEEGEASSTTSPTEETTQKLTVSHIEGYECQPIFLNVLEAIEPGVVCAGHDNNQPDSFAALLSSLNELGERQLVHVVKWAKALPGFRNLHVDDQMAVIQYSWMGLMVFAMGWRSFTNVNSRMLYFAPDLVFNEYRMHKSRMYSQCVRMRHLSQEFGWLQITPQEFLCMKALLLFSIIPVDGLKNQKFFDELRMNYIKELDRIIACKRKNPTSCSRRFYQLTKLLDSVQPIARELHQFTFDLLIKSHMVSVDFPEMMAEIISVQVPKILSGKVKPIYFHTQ

In the case of `O=C(O)c1cc(N=Nc2ccc([N+](=O)[O-])cc2)ccc1O`, the Potency in [1] was 60 µM (active). For the same molecule, the Potency result in experiment [2], in [4], in [5], in experiment [6], in [7] and in experiment [8] was “inactive” throughout. Further, the molecule was called inactive in experiment [3] and in experiment [9].
For `CCCCCCCC`, the Potency entry in experiment [10], in experiment [11], in [2], in [4], in experiment [12] and in [5] was “inactive” throughout. Also, the Potency result in experiment [13], in [6], in experiment [7], in experiment [14], in [8] and in experiment [15] was “inactive” throughout. Besides, the molecule was classed as inactive in experiment [3] and in experiment [9].
Turning to `NC[C@H]1O[C@H](O[C@H]2[C@H](O[C@@H]3O[C@H](CO)[C@@H](O)[C@H]3O)C(O)[C@H](N)C[C@@H]2N)[C@H](N)[C@@H](O)[C@@H]1O` (stereo partly specified), the cAMP activity change in experiment [3] was -9.73% [at 8.39 µM]. Also, the activity change, negative = inhibition in [4] was -4.82% [at 8.39 µM]; in experiment [13], 0.98% [at 8.39 µM]. Also, the activity change, negative = cytotoxicity is 3.36% [at 8.39 µM] in [12]; 12.4% [at 8.39 µM] in [16]; 9.53% [at 8.39 µM] in experiment [17]; 21.1% [at 6.97 µM] in experiment [7]; 22.9% [at 8.39 µM] in experiment [15]. The activation in [5] is 14.9% [at 8.39 µM]; in experiment [14], 6.05% [at 6.97 µM]; in [9], -0.179% [at 5.23 µM]. Besides, the viability change, negative = cytotoxic in experiment [6] was -16.4% [at 6.97 µM]. Further, the activity, negative = inhibition in [8] was 3.15% [at 4.65 µM].
In the case of `O=c1[nH]c2ccccc2n1CCCN1CCN(C(c2ccccc2)c2ccccc2)CC1`, the figures for the Potency in [10], in [13] and in [15] were 11.9 µM (active), 29.8 µM (active) and 33.5 µM (active), respectively. Also, in [3], the call was inactive. Further, the Potency result in [4], in experiment [12], in experiment [5], in [6] and in experiment [7] was “inactive” each time.
As for `O=S(=O)(O)c1ccc(Nc2nc(Nc3ccc(/C=C/c4ccc(Nc5nc(Nc6ccc(S(=O)(=O)O)cc6)nc(N(CCO)CCO)n5)cc4S(=O)(=O)O)c(S(=O)(=O)O)c3)nc(N(CCO)CCO)n2)cc1`, the Potency entry in experiment [10], in [11], in [2], in experiment [4], in [12] and in experiment [16] was “inactive” in each case. Besides, the Potency entry in experiment [17], in experiment [6], in experiment [7], in experiment [8] and in experiment [15] was “inactive” in each case. In addition, the outcome in experiment [18], in [3] and in experiment [9] was inactive. Also, the Potency in [14] is 33.1 µM (active).
Take `C#Cc1ccc(-c2ccccc2F)cc1`: the Potency result in [10], in experiment [11], in [2], in [4], in [12] and in experiment [5] was “inactive” in each case. Further, the Potency entry in experiment [13], in experiment [16], in experiment [17], in [6], in [7] and in [14] was “inactive” in each case. The Potency entry in [8] and in [15] was “inactive” in each case. The result in experiment [3] and in [9] was inactive.
As to `C/C=C/C=C/COC(=O)C(C)C`, the Potency result in [10], in experiment [11], in [4], in experiment [12], in experiment [5] and in experiment [13] was “inactive” in each case. The Potency entry in [16], in experiment [17], in experiment [6], in experiment [7] and in [8] was “inactive” throughout. Also, the call in experiment [3] and in [9] was inactive. Besides, in [15], the Potency is 68.6 µM (active).
On to `C=CC(=O)OCCOC(=O)C=C`, for which the Potency entry in experiment [10], in [11], in experiment [4], in [12], in [5] and in experiment [13] was “inactive” in each case. In addition, the Potency result in experiment [16], in [17], in experiment [6], in experiment [7], in experiment [8] and in experiment [15] was “inactive” each time. Moreover, the outcome in experiment [18], in experiment [3] and in experiment [9] was inactive. Moreover, the Potency in experiment [2] was 61.1 µM (active).
As to `CC1=Nc2ccccc2C1(C)C`, the Potency entry in [10], in [11], in [4], in [12], in [5] and in [17] was “inactive” in each case. Further, the Potency result in experiment [6], in experiment [7], in experiment [14], in experiment [8] and in experiment [15] was “inactive” in each case. Besides, the outcome in [3] and in [9] was inactive. Besides, the Potency in experiment [13] is 30.7 µM (active).
As for `CCc1oc2ccccc2c1C(=O)c1cc(I)c(O)c(I)c1`, the Potency entry in experiment [2], in experiment [4], in [6], in experiment [7] and in experiment [14] was “inactive” in each case. The outcome in experiment [3] was inactive. For the same molecule, the Potency in experiment [13] is 21.1 µM (active).
Turning to `O=C(O)c1cc(-c2ccc(F)cc2F)ccc1O`, the Potency result in [1], in experiment [2], in experiment [12], in experiment [5], in experiment [13] and in experiment [16] was “inactive” in each case. Also, the Potency entry in experiment [6], in experiment [7] and in experiment [15] was “inactive” in each case.
